Source: PubChem BioAssay (EPA / NIEHS)
Active and inactive are the calls of the source. The calls were made as follows: active = hit-call score of the fitted dose curve at least 0.9, where 1 is the maximum; inactive = score below 0.9.

Assays:
[1] = BSK_hDFCGF_SRB: Viability Assessment in the BioMAP Diversity Plus: hDFCGF Assay (AID 2283061); details: primary human foreskin fibroblasts;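 also: cells exposed to compound for 24 h before the read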
Procedure, shortened: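 Primary human foreskin fibroblasts; 24 h post-dose; fixed 10% TCA, stained 0.1% SRB, A560 read; total protein as overt cytotoxicity measure; curves fit bidirectionally vs DMSO control.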

[2] = read-out: TIMP metallopeptidase inhibitor 1 (TIMP1), TIMP1 (gene 7076); test: BSK_hDFCGF_TIMP1: BioMAP Diversity Plus: hDFCGF Assay for TIMP metallopeptidase inhibitor 1 (TIMP1) Biomarker Activity (AID 2283062); details: primary human foreskin fibroblasts; actives raise or lower the signal
Procedure, shortened: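 ELISA readout of TIMP-1 from human dermal foreskin fibroblast cultures 24 h post-dosing. Curves were fitted in both directions against DMSO baseline, with SRB total-protein staining in parallel cultures as a cytotoxicity check.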

[3] = read-out: Monokine induced gamma interferon (MIG), CXCL9 (gene 4283); test: BSK_hDFCGF_MIG: BioMAP Diversity Plus: hDFCGF Assay for Monokine induced gamma interferon (MIG) Biomarker Activity (AID 2283063); details: primary human foreskin fibroblasts; actives raise or lower the signal
Procedure, shortened: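 Fibroblasts (human foreskin, primary) dosed, 24 h, MIG by ELISA; fit bidirectional vs DMSO.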

[4] = read-out: Matrix Metallopeptidase 1 (MMP1), MMP1 (gene 4312); test: BSK_hDFCGF_MMP1: BioMAP Diversity Plus: hDFCGF Assay for Matrix Metallopeptidase 1 (MMP1) Biomarker Activity (AID 2283064); details: primary human foreskin fibroblasts; actives raise or lower the signal
Procedure, shortened: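 hDFCGF primary fibroblasts (human foreskin); chemical added; 24 h; MMP1 by ELISA; bidirectional fit vs DMSO.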

[5] = read-out: Vascular cell adhesion molecule 1 (VCAM1), VCAM1 (gene 7412); test: BSK_hDFCGF_VCAM1: BioMAP Diversity Plus: hDFCGF Assay for Vascular cell adhesion molecule 1 (VCAM1) Biomarker Activity (AID 2283065); details: primary human foreskin fibroblasts; actives raise or lower the signal;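 as to AC50: VCAM-1 protein level quantified by ELISA after 24 h chemical exposure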
Procedure, shortened: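 ELISA read-out of VCAM-1 on human skin fibroblasts, 24 h post-dose; gain or loss of signal fitted bidirectionally against DMSO baseline.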

[6] = read-out: Plasminogen activator inhibitor-1 (PAI1), SERPINE1 (gene 5054); test: BSK_hDFCGF_PAI1: BioMAP Diversity Plus: hDFCGF Assay for Plasminogen activator inhibitor-1 (PAI1) Biomarker Activity (AID 2283066); details: primary human foreskin fibroblasts; actives raise or lower the signal
Procedure, shortened: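 Human foreskin fibroblast primary cells, 24 h chemical exposure; PAI-1 measured by ELISA. Bidirectional fitting relative to DMSO; parallel cultures stained with SRB for total protein to flag overt cytotoxicity.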

[7] = read-out: Intercellular Adhesion Molecule 1 (ICAM1), ICAM1 (gene 3383); test: BSK_KF3CT_ICAM1: BioMAP Diversity Plus: KF3CT Assay for Intercellular Adhesion Molecule 1 (ICAM1) Biomarker Activity (AID 2283067); details: primary human keratinocytes with fibroblasts; actives raise or lower the signal
Procedure, shortened: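 ELISA readout of ICAM-1; KF3CT human skin co-culture (keratinocytes + foreskin fibroblasts), 24 h post-dose; gain/loss fit vs DMSO baseline.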

[8] = read-out: Interferon-gamma inducible Protein 10 (IP10), CXCL10 (gene 3627); test: BSK_KF3CT_IP10: BioMAP Diversity Plus: KF3CT Assay for Interferon-gamma inducible Protein 10 (IP10) Biomarker Activity (AID 2283068); details: primary human keratinocytes with fibroblasts; actives raise or lower the signal
Procedure, shortened: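 Signal is secreted/surface IP-10 by ELISA in a human primary skin co-culture of keratinocytes and foreskin fibroblasts, taken 24 h post-dosing; DMSO served as negative control.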

[9] = BSK_KF3CT_SRB: Viability Assessment in the BioMAP Diversity Plus: KF3CT Assay (AID 2283069); details: primary human keratinocytes with fibroblasts;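 also: total protein by sulforhodamine B staining as a cytotoxicity measure; read 24 h after compound addition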
Procedure, shortened: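 Keratinocytes co-cultured with foreskin fibroblasts (human primary); chemical added, 24 h; fix 10% TCA, stain 0.1% SRB, A560. Bidirectional fit vs DMSO.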

[10] = read-out: Interleukin-1 alpha (IL1a), IL1A (gene 3552); test: BSK_KF3CT_IL1a: BioMAP Diversity Plus: KF3CT Assay for Interleukin-1 alpha (IL1a) Biomarker Activity (AID 2283070); details: primary human keratinocytes with fibroblasts; actives raise or lower the signal
Procedure, shortened: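 Chemicals were dosed onto co-cultured human keratinocytes and foreskin fibroblasts, IL-1a was quantified by ELISA at 24 h, and activity was fitted in both directions relative to DMSO controls.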

[11] = read-out: TIMP metallopeptidase inhibitor 2 (TIMP2), TIMP2 (gene 7077); test: BSK_KF3CT_TIMP2: BioMAP Diversity Plus: KF3CT Assay for TIMP metallopeptidase inhibitor 2 (TIMP2) Biomarker Activity (AID 2283071); details: primary human keratinocytes with fibroblasts; actives raise or lower the signal
Procedure, shortened: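 Co-culture of human primary keratinocytes and foreskin fibroblasts, measured 24 h after chemical dosing. TIMP-2 quantified by ELISA and fitted in both directions relative to DMSO. Cytotoxicity checked in parallel cultures by SRB total-protein staining.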

[12] = read-out: Transforming growth factor beta 1 (TGFb1), TGFB1 (gene 7040); test: BSK_KF3CT_TGFb1: BioMAP Diversity Plus: KF3CT Assay for Transforming growth factor beta 1 (TGFb1) Biomarker Activity (AID 2283072); details: primary human keratinocytes with fibroblasts; actives raise or lower the signal
Procedure, shortened: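 Human keratinocyte/foreskin fibroblast co-culture; TGF-b1 measured by ELISA 24 h after dosing, fitted bidirectionally versus DMSO. Cytotoxicity checked in parallel cultures by total protein (SRB staining, 560 nm).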

[13] = read-out: Matrix Metallopeptidase 9 (MMP9), MMP9 (gene 4318); test: BSK_KF3CT_MMP9: BioMAP Diversity Plus: KF3CT Assay for Matrix Metallopeptidase 9 (MMP9) Biomarker Activity (AID 2283074); details: primary human keratinocytes with fibroblasts; actives raise or lower the signal;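 as to AC50: MMP9 protein level quantified by ELISA in the co-culture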
Procedure, shortened: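 Human keratinocyte/foreskin fibroblast co-culture; compound added; 24 h; MMP-9 by ELISA; bidirectional fit vs DMSO baseline.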

[14] = read-out: urokinase plasminogen activator (uPA), PLAU (gene 5328); test: BSK_KF3CT_uPA: BioMAP Diversity Plus: KF3CT Assay for urokinase plasminogen activator (uPA) Biomarker Activity (AID 2283075); details: primary human keratinocytes with fibroblasts; actives raise or lower the signal
Procedure, shortened: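 ELISA readout of uPA, analyzed for signal gain or loss relative to DMSO, from a human primary keratinocyte–foreskin fibroblast co-culture measured 24 h after chemical treatment.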

[15] = read-out: CD40, CD40 (gene 958); test: BSK_LPS_CD40: BioMAP Diversity Plus: LPS Assay for CD40 Biomarker Activity (AID 2283076); details: primary human HUVEC with PBMC; actives raise or lower the signal
Procedure, shortened: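 ELISA readout of CD40 in HUVEC/PBMC co-culture (BSK_LPS system), 24 h post-dosing; bidirectional curve fit, DMSO baseline; parallel SRB total-protein staining for cytotoxicity.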

[16] = read-out: E-selectin (Homo sapiens) (UniProt P16581); test: BSK_LPS_Eselectin: BioMAP Diversity Plus: LPS Assay for Eselectin Biomarker Activity (AID 2283077); details: primary human HUVEC with PBMC; actives raise or lower the signal
Procedure, shortened: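 ELISA readout of E-selectin, 24 h post-dose, HUVEC + PBMC co-culture (LPS system). Gain or loss of signal vs DMSO baseline, bidirectional fit.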

[17] = read-out: Interleukin-8 (IL8), CXCL8 (gene 3576); test: BSK_LPS_IL8: BioMAP Diversity Plus: LPS Assay for Interleukin-8 (IL8) Biomarker Activity (AID 2283078); details: primary human HUVEC with PBMC; actives raise or lower the signal
Procedure, shortened: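 HUVEC + PBMC co-culture, LPS-activated; test chemicals dosed, IL-8 read by ELISA at 24 h. Bidirectional curve fit vs DMSO baseline (gain or loss of signal).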

[18] = BSK_LPS_SRB: Viability Assessment in the BioMAP Diversity Plus: LPS Assay (AID 2283079); details: primary human HUVEC with PBMC;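 also: total protein by sulforhodamine B absorbance as a cytotoxicity measure; measured one day after compound addition; fitted in both directions against DMSO so loss or gain of signal counts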
Procedure, shortened: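 HUVEC + PBMC co-culture, LPS-stimulated; compound 24 h. 10% TCA fix, 0.1% SRB stain, A560. Bidirectional fit vs DMSO.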

[19] = read-out: C-C motif chemokine 2 (Homo sapiens) (UniProt P13500); test: BSK_KF3CT_MCP1: BioMAP Diversity Plus: KF3CT Assay for Monocyte Chemoattractant Protein 1 (MCP1/CCL2) Biomarker Activity (AID 2283073); details: primary human keratinocytes with fibroblasts; actives raise or lower the signal
Procedure, shortened: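 KF3CT skin co-culture (keratinocytes/foreskin fibroblasts), 24 h post-dose; MCP-1 by ELISA; gain/loss of signal fit bidirectionally vs DMSO baseline.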

Measured: AC50

Chain of E-selectin (Homo sapiens) (P16581 whole entry, looked up): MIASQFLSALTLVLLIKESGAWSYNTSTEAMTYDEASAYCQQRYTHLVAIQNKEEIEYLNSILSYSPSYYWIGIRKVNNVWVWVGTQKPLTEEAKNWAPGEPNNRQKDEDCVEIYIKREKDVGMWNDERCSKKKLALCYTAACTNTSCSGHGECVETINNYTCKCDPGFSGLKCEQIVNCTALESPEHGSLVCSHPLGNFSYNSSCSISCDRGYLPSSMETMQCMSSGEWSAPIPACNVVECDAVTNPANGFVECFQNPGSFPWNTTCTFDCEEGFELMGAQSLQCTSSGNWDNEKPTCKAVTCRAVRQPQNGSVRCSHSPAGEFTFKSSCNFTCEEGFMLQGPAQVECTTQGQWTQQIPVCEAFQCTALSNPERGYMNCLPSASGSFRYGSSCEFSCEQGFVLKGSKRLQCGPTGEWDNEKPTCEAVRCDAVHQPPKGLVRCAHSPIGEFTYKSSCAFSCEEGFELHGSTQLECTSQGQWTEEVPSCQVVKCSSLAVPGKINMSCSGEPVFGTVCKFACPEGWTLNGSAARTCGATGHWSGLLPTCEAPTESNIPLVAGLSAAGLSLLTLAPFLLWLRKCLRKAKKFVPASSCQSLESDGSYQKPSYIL

COc1ccc(OC)c(N=Nc2c(O)ccc3ccccc23)c1
inactive: [6] | [7] | [8] | [9] | [17] | [18]
active: [1] 8.26 µM | [2] 4.02 µM | [3] 1.93 µM | [4] 14.2 µM | [5] 1.42 µM | [10] 8.38 µM | [11] 7.85 µM | [12] 3.97 µM | [13] 4.27 µM | [14] 7.69 µM | [15] 3.84 µM | [16] 20 µM

CCN(CC)C(=O)N(CC)CC
inactive: [1] | [2] | [3] | [4] | [5] | [6] | [7] | [8] | [9] | [10] | [11] | [12] | [13] | [14] | [15] | [16] | [17] | [18]

CC(=O)c1c(C)c([N+](=O)[O-])c(C(C)(C)C)c([N+](=O)[O-])c1C
inactive: [1] | [2] | [3] | [4] | [5] | [6] | [7] | [8] | [9] | [10] | [11] | [12] | [19] | [13] | [14] | [15] | [16] | [17] | [18]

CC(C)(C)CC(C)(C)c1ccc(OCCOCC[N+](C)(C)Cc2ccccc2)cc1
active: [1] 6.6 µM | [2] 5 µM | [3] 7.5 µM | [4] 5 µM | [5] 6.9 µM | [6] 5 µM | [7] 9.07 µM | [8] 7.61 µM | [9] 6.61 µM | [10] 8.08 µM | [11] 2.26 µM | [12] 3.38 µM | [13] 5 µM | [14] 5 µM | [15] 7.8 µM | [16] 7.56 µM | [17] 6.61 µM | [18] 8.5 µM

CSCCC=O
inactive: [1] | [2] | [3] | [4] | [5] | [6] | [7] | [8] | [9] | [10] | [11] | [12] | [13] | [14] | [15] | [16] | [17] | [18]

C1=CC2C3C=CC(C3)C2C1 (configuration not stated)
inactive: [1] | [2] | [3] | [4] | [5] | [6] | [7] | [8] | [9] | [10] | [11] | [12] | [13] | [14] | [15] | [16] | [17] | [18]

COc1ccc(CCN2CCC(Nc3nc4ccccc4n3Cc3ccc(F)cc3)CC2)cc1
active: [2] 6.47 µM | [6] 7.58 µM | [13] 5 µM | [18] 5 µM
inactive: [1] | [3] | [4] | [5] | [7] | [8] | [9] | [10] | [11] | [12] | [14] | [15] | [16] | [17]

CS(=O)(=O)OCCCCOS(C)(=O)=O
inactive: [1] | [2] | [3] | [4] | [5] | [6] | [7] | [8] | [9] | [10] | [11] | [12] | [13] | [14] | [15] | [16] | [17] | [18]

Clc1cc(Cl)c(-c2c(Cl)c(Cl)cc(Cl)c2Cl)cc1Cl
active: [1] 14.7 µM | [2] 10 µM | [4] 18.5 µM | [5] 14.5 µM | [6] 2.94 µM | [8] 15.5 µM | [9] 13.7 µM | [10] 2.95 µM | [11] 6.63 µM | [12] 4.16 µM | [13] 8.51 µM | [14] 10 µM | [15] 10 µM | [16] 8.81 µM
inactive: [3] | [7] | [17] | [18]

C=C(C)C(=O)OCC(CC)(COC(=O)C(=C)C)COC(=O)C(=C)C
inactive: [7] | [8] | [9] | [10] | [11] | [12] | [13] | [14] | [15] | [16] | [17] | [18]
active: [1] 32.1 µM | [2] 33 µM | [3] 34.3 µM | [4] 37.9 µM | [5] 23.4 µM | [6] 16 µM

CC(=O)C1(C)CC2=C(CCCC2(C)C)CC1C (configuration not stated)
inactive: [12]
active: [1] 11.2 µM | [2] 12 µM | [3] 14.2 µM | [4] 12.8 µM | [5] 9.73 µM | [6] 11.8 µM | [7] 12.3 µM | [8] 11.2 µM | [9] 10.2 µM | [10] 13.1 µM | [11] 5.63 µM | [13] 10.9 µM | [14] 11.6 µM | [15] 6.43 µM | [16] 9.47 µM | [17] 10.1 µM | [18] 13.3 µM

CC=Cc1ccc(OCC)c(O)c1
inactive: [1] | [2] | [3] | [4] | [5] | [6] | [7] | [8] | [9] | [10] | [11] | [12] | [19] | [13] | [14] | [15] | [16] | [18]
